We go through 40 molecules from PubChem BioAssay (Tox21).

Molecules are shown by their SMILES. Results filed as inconclusive are left out. Entries that show only a call come without a potency. Calls of active or inactive are those of the source. Calls come from the whole dose curve. Peptide text beside a SMILES is read from it.

The test can be described thus: cAMP Responsive Elements (CRE) small molecule agonists, cell-based qHTS assay (AID 1963590). To be noted: CRE-bla HEK293T, beta-lactamase FRET ratio, 3 h; series mostly up to 92.4 µM. The text has this:
U.S. Tox21 Program National Center for Advancing Translational Sciences [NCATS] Division of Preclinical Innovation [DPI] U.S. Environmental Protection Agency [EPA] National Institutes of Environmental Health Sciences [NIEHS] National Toxicology Program [NTP] U.S. Food and Drug Administration [FDA] Tox21 Assay Overview: CREB (cyclic-AMP Responsive Element Binding Protein) is a cellular transcription factor. It binds to certain DNA sequences called cAMP Responsive Elements (CRE) and regulates the transcription of the genes. […] This cell line can be used to find agonists/antagonists of the cyclic AMP signaling pathway. The activation of the report gene under culture conditions can be detected by fluorescence intensity. This cell line has been used to screen the Tox21 10K compound library to identify agonists that induce oxidative stress.
Tox21 Assay Protocol Summary: CRE-bla Hek 293T cells were suspended in assay medium (DMEM containing 10% dialyzed FBS, 0.1 mM NEAA, 1 mM sodium pyruvate and 25 mM HEPES) and dispensed at 2,000 cells/5 uL /well into 1536-well black wall/clear bottom plates using a Multidrop Combi (ThermoFisher Scientific, Waltham, MA) dispenser. After the assay plates were incubated at 37 C/5% CO2 for 18 hrs, 23 nL of compounds dissolved in DMSO, positive controls or DMSO only was transferred to the assay plate by a pintool workstation (Kalypsys, San Diego, CA). After the plates were incubated at 37 C/5% CO2 for 3 hrs, 1 uL of LiveBLAzer B/G FRET substrate (Invitrogen, Carlsbad, CA) was added to each well using Bioraptr Flying Reagent Dispenser (FRD, Aurora Discovery, San Diego, CA). The plates were incubated at room temperature for 2 h.
On the technique in general: qHTS replaces the single test concentration by a dilution series.
Turning to `CCCCOc1cc(C(=O)NCCN(CC)CC)c2ccccc2n1`, the Potency result is “inactive”.
Take `O=C(/C=C/c1ccc(O)c(O)c1)O[C@@H]1C[C@](O)(C(=O)O)C[C@@H](O)[C@H]1O`: the Potency entry is “inactive”.
As to `C=CC(OCC)OCC`, the Potency result is “inactive”.
For the molecule `N[C@H]1C(O)O[C@H](CO)[C@H](O)[C@@H]1O` (stereo not given in full), the Potency entry is “inactive”.
Consider `CN(C)CCN1C(=O)c2ccccc2N(C)c2ccccc21`, for which the Potency result was “inactive”.
In the case of `CCN(CC)CCOCCOC(=O)C1(c2ccccc2)CCCC1`, the Potency entry was “inactive”.
The same measure for `c1ccc(COCc2ccccc2)cc1`: “inactive”; for `Cc1ccc2c(c1)c1c3n2CCNC3CCC1` (stereo not given): “inactive”.
On to `C/C=C/C(=O)OCC(C)C`, for which the Potency entry was “inactive”.
In the case of `O=CC(=O)c1ccccc1`, the Potency result is “inactive”.
On to `CCN(CC)C(=O)N(CC)CC`, for which the Potency entry is “inactive”.
Regarding `C[C@@H]1C[C@H]2[C@@H]3CCC4=CC(=O)C=C[C@]4(C)[C@@]3(F)[C@@H](O)C[C@]2(C)[C@@]1(O)C(=O)COP(=O)(O)O`, the Potency entry is “inactive”.
Regarding `CC(=O)c1ccc(Cl)c(Cl)c1Cl`, the Potency entry is “inactive”.
For `C=CC(C)(CCC=C(C)C)OC(=O)c1ccccc1` (stereo not given), the Potency result was “inactive”.
For `CC(=O)N[C@@H](CO)C(=O)N[C@@H](CC(=O)O)C(=O)N[C@@H](CCCCN)C(=O)N1CCC[C@H]1C(=O)O` (Ac-SDKP-OH) the value was “inactive”; for `CCCCOC(=O)CC`, “inactive”; for `CC(C)=CCC[C@H](C)CCO`, “inactive”.
On to `OCCN(CCO)c1ccccc1`, for which the Potency result was “inactive”.
With `CC[C@H]1OC(=O)[C@H](C)[C@@H](O[C@H]2C[C@@](C)(OC)[C@@H](O)[C@H](C)O2)[C@H](C)[C@@H](O[C@@H]2O[C@H](C)C[C@H](N(C)C)[C@H]2O)[C@](C)(O)C[C@@H](C)C(=O)[C@H](C)[C@@H](O)[C@]1(C)O`, the Potency result is “inactive”.
Turning to `Cn1c(=O)c2c(ncn2CC(O)CO)n(C)c1=O` (stereo not given), the Potency result was “inactive”.
In the case of `CC(C)(C)N(CCO)CCO`, the Potency result was “inactive”.
As to `CCCCCCCCCCCCCC(=O)OCC(O)CO` (stereo not given), the Potency result is “inactive”.
The same measure for `CCN(CC)CCOc1ccccc1C(=O)CCc1ccccc1`: “inactive”; for `CCCCNc1ccc(C(=O)OCCN(C)C)cc1`: “inactive”.
As to `CC(C)C(=O)OC/C=C/c1ccccc1`, the Potency entry is “inactive”.
Consider `CCN(CC)CCNC(=O)c1cc(Br)c(N)cc1OC`, for which the Potency result was “inactive”.
With `CC1c2ccccc2CN1NC(=O)c1ccc(Cl)c(S(N)(=O)=O)c1` (stereo not given), the Potency result is “inactive”.
Turning to `CN[C@@H]1[C@H](O)[C@H](NC)[C@H]2O[C@@]3(O)C(=O)C[C@@H](C)O[C@H]3O[C@@H]2[C@H]1O`, the Potency entry was “inactive”.
On to `O=C(O)CCCc1ccccc1`, for which the Potency result was “inactive”.
For `CC1(C)CC(N)CC(C)(C)N1` the value was “inactive”; for `COc1cccc(O)c1O`, “inactive”.
As for `CCCS(=O)c1ccc2nc(NC(=O)OC)[nH]c2c1` (stereo not given), the Potency result is “inactive”.
For `CCOC(=O)Cc1cccc2ccccc12` the value was “inactive”; for `Cc1ccc(N)nc1`, “inactive”; for `NS(=O)(=O)Cc1noc2ccccc12`, “inactive”.
On to `O=Cc1c(Cl)cccc1Cl`, for which the Potency entry is “inactive”.
With `Cc1cccc([N+](=O)[O-])c1C(=O)O`, the Potency result was “inactive”.
Regarding `Clc1cc(Cl)cc(Cl)c1`, the Potency entry is “inactive”.
Take `CC(C)NCC(O)c1ccc2ccccc2c1` (stereo not given): the Potency result was “inactive”.
The same measure for `CCCCCC#CC(=O)OC`: “inactive”.
